From PubChem BioAssay AID1220 (Sanford-Burnham Center for Chemical Genomics, 2008)
Hit rate of the full screen: of about 190,000 compounds, about 1,300 (0.68%) were called active. Many of the other results were omitted from the sample, so actives are more common in it than they were. Values without a mark were called inactive. Cut-off read from the data, not from the text of the source: active = inhibition above about 50%; inactive = the rest.

These molecules were tested against Mannose-6-phosphate isomerase (Homo sapiens) (UniProt P34949) (assay: human PMI inhibitors, high substrate, primary screen, biochemical, fluorescence intensity, high mannose 6-phosphate (AID 1220)). Details: recombinant PMI enzyme, coupled fluorescence intensity; at 20 µM; hits give high values.
Chain of Mannose-6-phosphate isomerase (Homo sapiens) (P34949 whole entry, looked up): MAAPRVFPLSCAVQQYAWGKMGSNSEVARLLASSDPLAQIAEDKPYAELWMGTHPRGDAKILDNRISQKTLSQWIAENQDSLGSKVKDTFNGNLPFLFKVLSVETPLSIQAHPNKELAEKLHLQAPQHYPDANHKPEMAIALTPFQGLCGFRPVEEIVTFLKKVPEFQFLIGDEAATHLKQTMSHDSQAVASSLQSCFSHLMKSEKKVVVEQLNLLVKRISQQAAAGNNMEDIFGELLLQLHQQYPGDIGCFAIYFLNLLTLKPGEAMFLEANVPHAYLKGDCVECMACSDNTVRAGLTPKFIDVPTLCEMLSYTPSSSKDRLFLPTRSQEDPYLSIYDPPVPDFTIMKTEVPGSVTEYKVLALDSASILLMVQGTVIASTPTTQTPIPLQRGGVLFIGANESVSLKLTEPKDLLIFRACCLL

In order of rising inhibition:
1. Oc1cccc2cc3cccc(O)c3c(O)c12  -119%
2. O=C1OCC(CO)(CO)N=C1NNc1cc(Cl)ccc1Cl  -81.3%
3. Cc1cc(C)c2ccc(C)[n+]([O-])c2c1O  -26.8%
4. O=C(NC(=S)Nc1ccc2c(c1)C(=O)c1ccccc1C2=O)c1ccc(F)cc1  -25.8%
5. CC(C)C(NC(=O)c1ccccc1Cl)C(=O)OCc1nc2scc(-c3ccccc3Cl)c2c(=O)[nH]1 (centres undefined)  -15.4%
6. CN(C)CCCCOc1cccc(Br)c1  -14%
7. COC(=O)c1ccccc1NC(=O)N[C@@H](C)C(=O)OC  -13.4%
8. OCCOCCOc1ccc(-c2nn[nH]n2)cc1  -12.5%
9. COCCn1c(=O)[nH]c2cc(C(=O)NCCCN3CCN(c4ccc(F)cc4)CC3)ccc2c1=O  -12.2%
10. CCOC(=O)N1CCN(c2cccc(C)c2C)CC1  -11.4%
11. CCOC(=O)N1CCN(C(=O)C2CCN(CC3CCCCC3)CC2)CC1  -10.5%
12. CCOC(=O)/C=C/C(=O)OCC(=O)Nc1c(Cl)cccc1Cl  -9.4%
13. Cc1cccc(Cn2ccc(NC(=O)c3cccnc3)n2)c1  -9.3%
14. O=S1(=O)N=C(N2CCc3ccccc3C2)c2ccccc21  -8.5%
15. O=C(O)C1=C[C@H](c2ccc(Br)cc2)C[C@H](OCCCCO)O1  -7.2%
16. CCOCCCN1CN(Cc2ccccc2)CNC1=S  -6.2%
17. COCCNC(=O)CN(C(=O)Cn1nnc2ccccc21)c1ccc(F)c(Cl)c1  -5.3%
18. O=c1c(Cc2ccc(Cl)cc2Cl)c(O)ccn1CCCN1CCOCC1  -5.3%
19. CC(C)n1nnnc1SCC(=O)NCc1ccc2c(c1)OCO2  -4.5%
20. Cc1ccc(C(=O)N/C(=C/c2ccccc2)C(=O)NCC2CCCO2)cc1 (centres undefined)  -4.3%
21. CCOc1ccc(C(=O)CC(Sc2ccc(C)cc2)C(=O)O)cc1 (centres undefined)  -4%
22. Oc1ccccc1C1=NCCNC(C(F)(F)F)=C1  -3.4%
23. O=C(NC1CC1)C1=C[C@@H](c2ccc(Br)cc2)C[C@@H](OCCCCO)O1  -2.7%
24. CCC(=O)Nc1cc(C(C)C)c(O)cc1C  -2.4%
25. O=C(CN1C(=O)c2cccc3cccc(c23)C1=O)N1CCN(c2ccccn2)CC1  -1.5%
26. O=C(C1=C[C@@H](c2ccc(C(F)(F)F)cc2)C[C@@H](OCCCCO)O1)N1CCOCC1  -1.4%
27. COc1ccc(C(=O)OCC(=O)N2C(C)CCCC2C)cc1[N+](=O)[O-] (centres undefined)  -0.8%
28. CCCc1nc2c(sc3nc4c(cc32)COC(C)(C)C4)c(=O)n1CCN(CC)CC  -0.7%
29. O=C(C1=C[C@H](c2ccc(C(F)(F)F)cc2)C[C@H](OCCCCO)O1)N1CCOCC1  -0.7%
30. Cc1onc(-c2c(Cl)cccc2Cl)c1C(=O)NCCCN1CCOCC1  -0.3%
31. Cc1ccc(NC(=O)C(=O)NCCN2CCN(C(=S)Nc3ccccc3)CC2)cc1  -0.2%
32. FC(F)(F)C1=CC(c2ccccc2)=NCCN1  0.2%
33. Cc1nn2c(=O)c(NC(=O)c3ccc(Cl)cc3)cnc2s1  0.6%
34. Fc1ccc(NC(=S)N2CCn3cccc3C2c2cccnc2)cc1 (centres undefined)  1%
35. CN1CCN(C(=O)C2=C[C@@H](c3ccc(C(F)(F)F)cc3)C[C@@H](OCCCCO)O2)CC1  1.4%
36. Cc1ccc(NC(=O)C(Nc2ccccc2)c2ccccc2)cc1 (centres undefined)  1.5%
37. O=C(c1ccccc1)N1CCOC12CCN(c1ncc(C(F)(F)F)cc1Cl)CC2  2.1%
38. COc1ccc(OC)c2sc(NC(=O)CCSc3ccccc3)nc12  2.1%
39. Cc1c(/C=N\NC(=O)c2csc3ccccc23)cnn1C  2.4%
40. O=c1[nH]c2ccccc2c2ccccc12  3.6%
41. CCc1nc2c(sc3nc4c(cc32)COC(C)(C)C4)c(=O)n1CCN(CC)CC  3.8%
42. Cc1ccc(/C(N)=N/OC(=O)c2cccc(F)c2)cc1  3.9%
43. O=C(O)c1ccc(CSCc2ccco2)cc1  4.1%
44. NNC(=O)COc1ncn(-c2ccccc2)n1  4.5%
45. CC(=O)N1N=C(c2cccc([N+](=O)[O-])c2)OC1c1cccc(Br)c1 (centres undefined)  4.5%
46. CCCOC(=O)c1ccc(Oc2c(-c3ccc(O)cc3O)n[nH]c2C)cc1  5.2%
47. CC1CN(c2nc3ccccc3cc2-c2ccccc2)CC(C)O1 (centres undefined)  5.7%
48. COc1ccc(C(=O)n2nnc3ccccc32)cc1OC  6%
49. Cc1cccc(NC2=C(NC(=O)c3ccccc3)C(=O)c3ccccc3C2=O)c1  6.2%
50. CCOc1cc(C(=O)N2CCN(c3ccc(C(C)=O)cc3)CC2)cc(OCC)c1OCC  6.8%
51. O=C(Nc1cccc(S(=O)(=O)Nc2ccccc2Cl)c1)c1ccc(Cl)nc1  7.3%
52. NC(=O)NNC1=Nc2cccc3cccc1c23  8.5%
53. COc1cc([N+](=O)[O-])ccc1NC(=O)CCCOc1cccc(C)c1C  9.2%
54. COc1c2ccoc2c(OC[C@@H](O)C(C)(C)OC)c2oc(=O)ccc12  9.3%
55. Cc1c(/C=N\NC(=O)c2ccc(F)cc2)cnn1C  9.7%
56. c1ccc(NC2=Nc3cccc4cccc2c34)cc1  9.8%
57. O=C(CCCN1C(=O)c2cccc3cccc(c23)C1=O)N1CCN(c2ncccn2)CC1  10.1%
58. Oc1ccc2ccccc2c1C1Nc2cccc3cccc(c23)N1  10.6%
59. COCCN1CCCC(CNCc2cn(C)nc2-c2ccc(Oc3ccccc3)cc2)C1 (centres undefined)  10.6%
60. OCCN1CCN(c2ncnc3nc[nH]c23)CC1  10.7%
61. c1ccc(CC2CCN(C3=Nc4cccc5cccc3c45)CC2)cc1  10.8%
62. COc1cc(N2CCCC2)c(OC)cc1/C=C(/C#N)c1cccc(F)c1  11.2%
63. Cc1cc(C)cc(OCC(=O)OCCN2C(=O)c3ccccc3C2=O)c1  11.5%
64. CC(C(=O)Nc1cccc([N+](=O)[O-])c1)N1CCN(C/C=C/c2ccccc2)CC1 (centres undefined)  12%
65. c1cc2c3c(cccc3c1)C(N1CCCCCC1)=N2  12.7%
66. CCC(=O)NCCNc1nc2cc(C)cc(C)c2cc1C#N  12.8%
67. COc1cc(N2CCCC2)c(OC)cc1/C=C(/C#N)c1ccc(Br)cc1  13.6%
68. Cc1ccc(NC2=C(NC(=O)c3ccccc3)C(=O)c3ccccc3C2=O)cc1Cl  14%
69. CCCCC(=O)Nc1ccc(NC(=S)NC(=O)c2cccs2)cc1OC  14.4%
70. CCCCC(=Nc1ccc(N)cc1)C1=C(O)C(C(=O)OC)C(C)(C)CC1=O (centres undefined)  15.5%
71. CC(=O)Nc1c(O)c2ccccc2[nH]c1=O  17.5%
72. c1ccc(CN2CCN(C3=Nc4cccc5cccc3c45)CC2)cc1  21.9%
73. COc1cc(N2CCCC2)ccc1C=O  23%
74. CN(C1=C(NC(=O)c2ccc(Cl)cc2)C(=O)c2ccccc2C1=O)c1ccccc1  25.2%
75. COc1ccccc1N1CCN(C2=Nc3cccc4cccc2c34)CC1  27.3%
76. CCC12CN3CC(CC)(CN(C1)C3c1c(O)ccc3ccccc13)C2=O (centres undefined)  27.9%
77. COc1cc(N2CCCC2)c(OC)cc1/C=C1/NC(=S)NC1=O  27.9%
78. CCCC(=Nc1ccc(N)cc1)C1=C(O)C(C(=O)OC)C(C)(C)CC1=O (centres undefined)  28.8%
79. Fc1ccc(N2CCN(C3=Nc4cccc5cccc3c45)CC2)cc1  32.1%
80. C#CCNC(=O)C1=C[C@@H](c2ccc(C(F)(F)F)cc2)C[C@@H](OCCCCO)O1  38.5%

In the case of `CCCc1nc2c(sc3nc4c(cc32)COC(C)(C)C4)c(=O)n1CCN(C)C`, the inhibition is reported as 50.8% (active).
`CN1c2ccccc2N(C)C1c1c(O)ccc2ccccc12` was tested, and the inhibition was 55.3% (active).
With `CCC(=Nc1ccc(N)cc1)C1=C(O)C(C(=O)OC)C(C)(C)CC1=O` (centres undefined) the inhibition was 53.8% (active).
With `Cc1ccc2cccc(O)c2[n+]1[O-]` the inhibition was 53.5% (active).
In the case of `COc1cc(N2CCCC2)c(OC)cc1C=O`, the inhibition is reported as 53.6% (active).
`COc1cc(N2CCCC2)c(OC)cc1/C=C(/C#N)c1ccc(F)cc1` was tested, and the inhibition was 54.8% (active).
With `CCOC(=O)N1CCN(C2=Nc3cccc4cccc2c34)CC1` the inhibition was 58.5% (active).
In the case of `NC1=Nc2cccc3cccc1c23`, the inhibition is reported as 60% (active).
With `CC1CN(C2=Nc3cccc4cccc2c34)CC(C)O1` (centres undefined) the inhibition was 59.2% (active).
For `c1ccc2c(c1)CCN(C1=Nc3cccc4cccc1c34)C2`, the inhibition was 60.2% (active).
In the case of `CC(=O)N1CCN(C2=Nc3cccc4cccc2c34)CC1`, the inhibition is reported as 52.4% (active).
For `c1cc2c3c(cccc3c1)C(N1CCCCC1)=N2`, the inhibition was 58.7% (active).
For `NC(=O)C1=C[C@@H](c2ccc(Br)cc2)C[C@@H](OCCCCO)O1`, the inhibition was 66.1% (active).
`NC(=O)C1=C[C@H](c2ccc(C(F)(F)F)cc2)C[C@H](OCCCCO)O1` was tested, and the inhibition was 53.7% (active).
For `NC(=O)C1=C[C@@H](c2ccc(C(F)(F)F)cc2)C[C@@H](OCCCCO)O1`, the inhibition was 57.4% (active).
In the case of `Cc1occc1C(=O)N/N=C/c1cnn(C)c1C`, the inhibition is reported as 64% (active).
In the case of `Oc1c(C2=NCCNC(C(F)(F)F)=C2)ccc2ccccc12`, the inhibition is reported as 54.4% (active).
With `O=C(NC1=C(Nc2ccc(F)cc2)C(=O)c2ccccc2C1=O)c1ccc(Cl)cc1` the inhibition was 55.3% (active).
`O=C(NC1=C(Nc2ccc(Cl)cc2)C(=O)c2ccccc2C1=O)c1ccccc1` was tested, and the inhibition was 58% (active).
